An excerpt weighted towards active compounds, which were near 0.84% of everything screened.
SRC2 inh: inhibits human steroid receptor coactivator 2; Q15596; HEK293 GAL4-SRC2 luciferase reporter, luminescence; inhibition, % at 9 µM; actives 0.17% (n = 370,000); AID 651957;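 active = inhibition above the mean inhibition of all tested compounds plus 3 SD, set per campaign, cut at about 52% in these data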;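 also: 0% = DMSO treated cells and 100% = cells given Gossypol at 36 µM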
NCOA3 inh: inhibits human SRC3 coactivator; Q9Y6Q9; HEK293 GAL4-SRC3 luciferase reporter, luminescence; inhibition, % at 3.6 µM; actives 0.17% (n = 360,000); AID 588352;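 active = inhibition above a per-campaign cutoff, the mean of all compounds plus 3 SD, cut at about 60% in these data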;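 also: 0% = DMSO-treated cells and 100% = gossypol-treated cells at 36 µM; higher means less SRC3-driven luciferase light from the GAL4 reporter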
Target sequence (Q9Y6Q9 whole entry, looked up, the tested form may be a part): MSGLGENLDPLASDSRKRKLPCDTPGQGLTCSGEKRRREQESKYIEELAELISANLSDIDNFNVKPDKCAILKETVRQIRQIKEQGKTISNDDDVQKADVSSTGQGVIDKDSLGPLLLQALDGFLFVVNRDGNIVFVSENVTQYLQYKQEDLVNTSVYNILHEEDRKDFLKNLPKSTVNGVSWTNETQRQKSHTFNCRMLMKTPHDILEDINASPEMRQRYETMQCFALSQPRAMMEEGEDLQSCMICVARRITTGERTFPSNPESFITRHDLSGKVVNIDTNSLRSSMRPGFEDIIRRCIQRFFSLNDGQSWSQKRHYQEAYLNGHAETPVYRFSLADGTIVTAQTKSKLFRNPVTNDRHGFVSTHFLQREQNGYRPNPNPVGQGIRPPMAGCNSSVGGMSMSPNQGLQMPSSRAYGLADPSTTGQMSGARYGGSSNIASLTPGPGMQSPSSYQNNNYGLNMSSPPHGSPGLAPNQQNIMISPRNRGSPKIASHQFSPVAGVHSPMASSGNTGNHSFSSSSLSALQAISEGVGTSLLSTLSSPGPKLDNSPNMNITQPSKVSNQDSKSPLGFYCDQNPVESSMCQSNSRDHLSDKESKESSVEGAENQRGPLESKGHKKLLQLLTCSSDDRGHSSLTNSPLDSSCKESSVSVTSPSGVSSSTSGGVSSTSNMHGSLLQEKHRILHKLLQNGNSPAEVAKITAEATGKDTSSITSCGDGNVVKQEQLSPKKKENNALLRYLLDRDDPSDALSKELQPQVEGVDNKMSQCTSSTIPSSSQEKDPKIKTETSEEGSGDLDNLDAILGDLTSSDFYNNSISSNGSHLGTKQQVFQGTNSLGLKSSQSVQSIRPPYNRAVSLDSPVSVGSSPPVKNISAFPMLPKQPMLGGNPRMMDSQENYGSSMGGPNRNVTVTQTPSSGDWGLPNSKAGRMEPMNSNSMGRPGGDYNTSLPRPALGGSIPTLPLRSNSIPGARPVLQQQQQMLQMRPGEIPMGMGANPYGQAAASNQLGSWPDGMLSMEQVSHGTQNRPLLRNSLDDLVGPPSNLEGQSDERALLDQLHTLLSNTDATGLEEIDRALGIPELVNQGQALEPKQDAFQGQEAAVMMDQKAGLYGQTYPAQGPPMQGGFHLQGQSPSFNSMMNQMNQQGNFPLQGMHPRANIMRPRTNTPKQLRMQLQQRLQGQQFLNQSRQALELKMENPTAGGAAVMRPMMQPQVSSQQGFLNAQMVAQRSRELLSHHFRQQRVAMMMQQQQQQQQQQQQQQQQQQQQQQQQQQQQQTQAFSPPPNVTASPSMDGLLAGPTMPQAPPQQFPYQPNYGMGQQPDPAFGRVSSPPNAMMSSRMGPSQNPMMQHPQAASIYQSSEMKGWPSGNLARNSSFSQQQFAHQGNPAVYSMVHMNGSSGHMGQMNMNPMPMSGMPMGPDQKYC
NR2F2 inh: inhibitors of human COUP-TFII (NR2F2); inhibition, % at 8.6 µM; AID 686940; actives 0.7% (n = 370,000); HEK293T NGFI-A luciferase reporter, luminescence;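 active = inhibition above a per-plate cutoff, mean inhibition of test wells between control levels plus 3 SD, cut at about 38% in these data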;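 also: cells cotransfected with COUP-TFII expression vector driving the NGFI-A reporter; 0% = median of COUP-TF2 test wells and 100% = reporter-only cells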
NCOA1 inh: inhibitors of human steroid receptor coactivator 1 (SRC1); inhibition, % at 3.6 µM; HEK293 GAL4-SRC1 luciferase reporter, luminescence; Q15788; AID 588354; actives 0.12% (n = 360,000);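 active = inhibition above the campaign mean plus 3 SD, with each screening campaign given its own cutoff, cut at about 60% in these data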;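 also: 0% = DMSO treated cells and 100% = gossypol at 36 µM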
NR5A2 inv ag: inverse agonists of human LRH-1 (NR5A2); O00482; HEK293T StAR-luciferase reporter, LRH-1 transfected, 24 h; inhibition, % at 3.6 µM; actives 0.13% (n = 360,000); AID 602396;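 active = inhibition above the mean inhibition of all tested compounds plus 3 SD, cut at about 73% in these data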;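 also: 0% = DMSO wells and 100% = reporter-only cells lacking LRH-1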
VP16 Luc counter: inhibits VP16 reporter, flagging COUP-TFII antagonist hits | shares compounds with NR2F2 inh | actives 25% (n = 2,500) | inhibition, % at 8.5 µM | HEK293 Gal4-VP16 luciferase reporter, luminescence; in the data active = inhibition above about 13%
COUP-TFII conf: COUP-TFII (NR2F2) inhibition, confirmation assay; shares compounds with NR2F2 inh; HEK293 NGFI-A luciferase reporter, luminescence; inhibition, % at 8.5 µM; actives 45% (n = 2,500); AID 687008;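 active = mean inhibition over three repeats above a set limit taken from the earlier primary screen, cut at about 38% in these data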;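 also: 100% = cells given the luciferase reporter alone without the COUP-TF2 vector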
Active calls of the source: *; i = inactive; / = no result shown.

SMILES | SRC2 inh | NCOA3 inh | NR2F2 inh | NCOA1 inh | NR5A2 inv ag | VP16 Luc counter | COUP-TFII conf
Nc1ccc(Br)cc1C(=O)O | 52 | 30 | 45* | 14 | 5 | 54* | 35
Cc1cnc(NC(=O)c2ccc3c(c2)OCCO3)s1 | 67* | 22 | 46* | 8 | 8 | -5 | 20
CN1CCN(c2ccc(CNS(=O)(=O)c3ccccc3)cc2)CC1 | -3 | 5 | 21 | 2 | 6 | / | /
COc1ccc(CNC(=O)c2cccc3c(-c4cnn(C)c4)coc23)cc1OC | 11 | 23 | 62* | 22 | 42 | -4 | 40*
CS(=O)(=O)N1C[C@]2(c3ccccc3)CC1Cc1ccccc12 | / | / | 0 | / | / | / | /
COc1ccc(CCN(C)C(=O)Cc2ccc(-c3ccccc3)cc2)cc1OC | 16 | 14 | 48* | 3 | 30 | 4 | 37
CCOC(OCC)P(=O)(CNC(c1ccccc1)(c1ccccc1)c1ccccc1)OCC (centres undefined) | 23 | / | 23 | / | / | / | /
O=C(Nc1ccc(C(F)(F)F)cc1)OC1CCC12CCCCC2 (centres undefined) | 5 | / | -4 | / | / | / | /
CC1=C(C(=O)NC2CCCc3c2cnn3-c2cccc(C)c2C)OCCO1 (centres undefined) | 24 | 9 | 56* | 15 | 25 | -2 | 45*
CCOC(=O)c1csc(NC(=O)C2CCCN(S(=O)(=O)c3ccc(C)cc3)C2)n1 (centres undefined) | -5 | / | 25 | / | / | / | /
CC(=O)Nc1ccc(NC(=O)c2ccc(CN3CCc4ccccc4C3)cc2)cc1 | -4 | -7 | 2 | -25 | -5 | / | /
O=C(NCCc1ccccc1)c1ccc2c(c1)OCCO2 | 76* | 53 | 71* | 48 | 56 | 36* | 53*
Cc1ccc(C(=O)Nc2ccncc2)cc1S(=O)(=O)N1CCCCC1 | 28 | 14 | 47* | 10 | 28 | -3 | 3
CC(=O)Nc1c(-c2ccc(C(F)(F)F)cc2)nc2ncccn12 | 2 | / | -13 | / | / | / | /
CCC(C)NC(=S)Nc1ccc(C(=O)OC)cc1 (centres undefined) | 15 | -8 | 39* | 12 | -20 | -37 | -13
Cn1c(=O)cc(OCCCC(=O)Nc2cc(C(F)(F)F)ccn2)c2ccccc21 | / | / | 71* | / | / | 16* | 28
CCc1ccc(CNC(=O)c2cc3c(C)nc4ccccc4c3o2)cc1 | 41 | 6 | 51* | 2 | 14 | 6 | 37
Cc1cc(CSc2ccccc2)ccc1NC(=O)c1ccc(CN2CCOCC2)cc1 | 5 | 30 | 63* | 32 | 40 | 3 | 61*
CN1CCN(c2ccc(NC(=O)COc3ccccc3Cl)cc2)CC1 | -8 | 6 | -14 | -16 | 2 | / | /
C=CCNc1ncnc2c1cnn2-c1ccc(C)cc1C | 3 | -49 | -20 | -26 | -8 | / | /
O=C(Oc1ccc2ccccc2c1)c1ccco1 | 10 | -10 | 12 | -9 | -5 | / | /
O=C(Nc1ccc(F)cc1)c1ccc(CN2CCc3ccccc3C2)cc1 | 19 | -2 | 45* | 20 | 15 | -41 | 34
COC(=O)N(C)c1nc2ccccc2s1 | -30 | -18 | -35 | -44 | -18 | / | /
COc1ccc(-c2noc(CCC(=O)O)n2)cc1 | 29 | 9 | 15 | 2 | 16 | / | /
COc1ccc(-c2cc(C(=O)NN=Cc3ccccc3[N+](=O)[O-])[nH]n2)cc1 | 7 | / | 7 | / | / | / | /
SMILES | SRC2 inh | NCOA3 inh | NR2F2 inh | NCOA1 inh | NR5A2 inv ag | VP16 Luc counter | COUP-TFII conf
Cc1cccc(CCNC(=O)CSc2nc3c([nH]2)c(=O)n(C)c(=O)n3C)c1 | -11 | / | -9 | / | / | / | /
CCC(C(=O)NCc1ccccc1)n1c(CSCCOc2ccccc2)nc2ccccc21 (centres undefined) | 75* | / | 58* | / | 45 | 8 | 23
Cc1ccc(-c2csc(NC(=O)CN3CCOCC3)n2)cc1 | 17 | 5 | -7 | 0 | -3 | / | /
Cc1sc2cc3c(c(C(=O)c4ccccc4)[n+]2c1C)-c1cccc2cccc-3c12 | -19 | / | 60* | / | / | 22* | 55*
CC(=O)c1c(C)[nH]c(C(=O)OCC(=O)Nc2ccc(Cl)c(S(=O)(=O)N(C)C)c2)c1C | 14 | 19 | 45* | 10 | 19 | -3 | 14
CCN(CC)S(=O)(=O)c1cccc(C(=O)Nc2nc3cc4c(cc3s2)OCCO4)c1 | 16 | 23 | 58* | 6 | 5 | -9 | 32
Cc1nc2ccccn2c1-c1csc(Nc2cccc(O)c2)n1 | 18 | 15 | 9 | 11 | 31 | / | /
O=C(Nc1ccc(Oc2cccnc2)cc1)C1CCN(Cc2cccc(Cl)c2)CC1 | 18 | 23 | 38* | 7 | 19 | 13* | 20
CCCCN(CC)CCNC(=O)c1cc2c(C)nc3ccccc3c2o1 | -5 | 4 | 0 | 0 | -57 | / | /
COc1cccc(/C=N/Nc2ncnc(N)c2[N+](=O)[O-])c1OC | / | -48 | / | -65 | -117 | / | /
Cc1onc(C(=O)N2CCN(C(c3ccc(Cl)cc3)c3ccc(Cl)cc3)CC2)c1[N+](=O)[O-] | / | / | 13 | / | / | / | /
Cc1ccc2nc(NC(=O)CSCC(=O)OCC(=O)c3ccc(Br)cc3)sc2c1 | 44 | 36 | 40* | 2 | -1 | 67* | 49*
Cc1nc2c(C)c(C)c(C)c(C)c2nc1C | 4 | -11 | -8 | -59 | 3 | / | /
Nc1cc(=O)[nH]c(SCc2ccc(Cl)cc2Cl)n1 | -13 | 13 | 48* | 17 | 29 | 16* | 34
COc1ccc(C[C@H](N)C(=O)N[C@H]2[C@@H](O)[C@H](n3cnc4c(N(C)C)ncnc43)O[C@@H]2CO)cc1 | 86* | 95* | 99* | 94* | 102* | 48* | 97*
CC1CCC2(CC1)CCN(CCCOC(=O)Nc1ccc3c(c1)OCO3)C2=O (centres undefined) | -2 | / | -6 | / | / | / | /
CCOc1ccc(Br)cc1/C(C)=N\NC1=NCCN1 | 21 | 13 | 45* | 9 | 42 | 10 | 30
CN(C(=O)OC(C)(C)C)c1ccc(-c2nc3ccccc3s2)cc1 | 85* | 87* | 97* | 86* | 85* | 87* | 107*
Nc1[nH]c(C(=O)c2ccc(Br)cc2)c(-c2ccccc2Cl)c1C(=O)NCCc1c[nH]c2ccccc12 | -23 | / | 4 | / | / | / | /
CC[C@@H](CCCc1ccccc1OC)CCS(=O)(=O)C(C)(C)C | -30 | / | 2 | / | / | / | /
COc1cc(C)ccc1OCC(=O)OCC(=O)c1[nH]c(C)c(C(C)=O)c1C | -21 | -12 | -5 | -11 | 16 | / | /
CCOC(=O)CC[C@@H]1CC[C@]2(CCCN(C(=O)c3ccco3)C2)O1 | 6 | / | -12 | / | / | / | /
CC(c1cc(F)ccc1O)c1c[nH]c2ccccc12 (centres undefined) | -9 | / | 9 | / | / | / | /

Screening results as filed in PubChem BioAssay.
